Source: PubChem BioAssay (NCI)
The panel holds about 83,000 compounds, 20% with a hit somewhere; the sample as a whole holds those more often.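 Method: cells in 96-well plates; compound added at one concentration; 48 h incubation; percent growth measured; values under 10 scored active.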 Unmarked numbers belong to inactive results. Calls of active or inactive are those of the source.

Legend:
Assay in all cases: NCI-60 one-dose screen, 48 h (100 = growth as untreated, 0 = no growth, -100 = all killed)
Details in all cases: 10 µM unless noted
NCI-H23 lung = tested on: NCI-H23 lung
NCI-H226 lung = tested on: NCI-H226 lung
NCI-H322M lung = tested on: NCI-H322M lung
HOP-62 NSCLC = tested on: HOP-62 NSCLC
NCI-H460 lung = tested on: NCI-H460 lung
HOP-92 NSCLC = tested on: HOP-92 NSCLC
NCI-H522 lung = tested on: NCI-H522 lung
A549/ATCC NSCLC = tested on: A549/ATCC NSCLC
786-0 renal = tested on: 786-0 renal
COLO 205 colon = tested on: COLO 205 colon
DU-145 prostate = tested on: DU-145 prostate
K-562 leukemia = tested on: K-562 leukemia
MALME-3M melanoma = tested on: MALME-3M melanoma
MDA-MB-231 breast = tested on: MDA-MB-231 breast
RXF 393 renal = tested on: RXF 393 renal
SF-268 CNS = tested on: SF-268 CNS
SF-295 CNS = tested on: SF-295 CNS
SF-539 CNS = tested on: SF-539 CNS
UACC-257 melanoma = tested on: UACC-257 melanoma
M14 melanoma = tested on: M14 melanoma

Structure (SMILES)	growth (NCI-H23 lung)	growth (NCI-H226 lung)	growth (NCI-H322M lung)	growth (HOP-62 NSCLC)	growth (NCI-H460 lung)	growth (HOP-92 NSCLC)	growth (NCI-H522 lung)	growth (A549/ATCC NSCLC)	growth (786-0 renal)	growth (COLO 205 colon)	growth (DU-145 prostate)	growth (K-562 leukemia)	growth (MALME-3M melanoma)	growth (MDA-MB-231 breast)	growth (RXF 393 renal)	growth (SF-268 CNS)	growth (SF-295 CNS)	growth (SF-539 CNS)	growth (UACC-257 melanoma)	growth (M14 melanoma)
Cc1cc2nc3c4cc(C=O)ccc4n(CCN(C)C)c3nc2cc1C	17.4%	-3.6% (active)	21%	7.67% (active)	0.703% (active)	27%	-9.47% (active)	6.3% (active)	27.5%	-15.9% (active)	0.0752% (active)	5.5% (active)	-3.12% (active)	24%	19.4%	37.3%	17.1%	21%	11.4%	15.8%
Cc1c(C(=O)NCCC(=O)NO)sc2ncnc(Nc3ccc(NC(=O)Nc4cccc(C(F)(F)F)c4)cc3)c12	100%	97.9%	104%	102%	99.4%	115%	94.4%	104%	116%	113%	105%	104%	112%	105%	104%	93.4%	91.8%	79%	108%	107%
Cc1ccccc1NS(=O)(=O)c1cccc(C(=O)Nc2ccc(Br)cc2)c1	18.5% [25 µM]	29.1% [25 µM]	64.2% [25 µM]	80.7% [25 µM]	35.8% [25 µM]	21.1% [25 µM]	39.6% [25 µM]	38.1% [25 µM]	53.6% [25 µM]	52.4% [25 µM]	57.8% [25 µM]	23.1% [25 µM]	18% [25 µM]	56% [25 µM]	60.7% [25 µM]	36.5% [25 µM]	19.7% [25 µM]	57.3% [25 µM]	27.4% [25 µM]	35.5% [25 µM]
COc1ccc2c(c1)C(=O)CC(c1ccccc1OC)O2 (stereo not given)	86.9%	93.8%	104%	92.6%	100%	94.3%	93%	96%	104%	109%	103%	101%	102%	86.8%	106%	96.6%	101%	96.6%	101%	106%
CN1CCN(C(=O)[C@]23CCC(C)(C)C[C@H]2C2=CC[C@@H]4[C@@]5(C)C/C(=C/c6cccnc6)C(=O)C(C)(C)[C@@H]5CC[C@@]4(C)[C@]2(C)CC3)CC1	72.8%	79.7%	96.3%	85.2%	31.9%	40.7%	49.4%	47%	73.7%	42.9%	71.6%	10.9%	63.4%	59.8%	64.9%	68.3%	74%	80%	43.7%	57.5%
O=C(/C=C(O)/C=C/c1ccc(SC(F)(F)F)cc1)/C=C/c1ccc(SC(F)(F)F)cc1	83.2%	100%	102%	101%	91.1%	93%	93.7%	95.4%	87.2%	114%	97.2%	77.6%	98.6%	99.8%	104%	86.3%	97.5%	106%	104%	79.9%
O=C(CCN1CCCC1)Nc1ccc2c(Nc3ccc(Br)cc3)c3ccccc3nc2c1	18.8%	62%	-11.4% (active)	-19.5% (active)	-69.2% (active)	31.3%	-25% (active)	-42.4% (active)	42.8%	-42.9% (active)	-70.8% (active)	-43.1% (active)	-86.2% (active)	-49.4% (active)	47%	-7.83% (active)	46.3%	-67.9% (active)	-48.4% (active)	-75% (active)
COc1ccccc1NS(=O)(=O)c1cccc(C(=O)Nc2ccc(Br)cc2)c1	35.9%	44.2%	53.1%	62.9%	47%	38.9%	46.7%	46%	59.5%	57.9%	52.1%	25.6%	32%	50.6%	57.7%	30.9%	27%	64.3%	32.9%	38.9%
COc1cc(/C(C)=C(\c2ccc(Cl)cc2)c2ccc(OCCN(C)C)cc2)ccc1F	76.5%	91%	69%	87.6%	7.61% (active)	44.6%	80.2%	63.4%	65.7%	-33.8% (active)	67.9%	8.38% (active)	-7.62% (active)	50.8%	60.5%	70.8%	89.7%	71.7%	-4.66% (active)	31.5%
CCN(CC)CCCC(C)Nc1cc(O)cc2cccnc12 (stereo not given)	98.8%	112%	110%	104%	108%	89.4%	125%	96.2%	118%	74.5%	113%	87.4%	128%	69.4%	105%	98.6%	104%	103%	93.8%	113%
CC(=O)Nc1ccc(-c2ccc3c(c2)NC(=O)/C3=C\c2ccc[nH]2)cc1	52.5%	85.8%	64.5%	95.7%	50.1%	130%	59.3%	92.4%	99.3%	139%	72%	96.1%	109%	80.7%	104%	92.1%	87.2%	81.4%	119%	105%
COc1cc(C2=C(c3cn(C)c4ccccc34)COC2=O)cc(OC)c1OC	14.2%	15.3%	26.6%	31.7%	3.03% (active)	19.1%	3.38% (active)	18.4%	20.9%	-4.65% (active)	19.9%	6.17% (active)	44.5%	22.5%	-21% (active)	25.8%	-5.22% (active)	-19.7% (active)	67.4%	-13.9% (active)
COc1ccc(N2CCN(c3ccc(NC4=C(Cl)C(=O)c5ncccc5C4=O)cc3)CC2)cc1	26.2%	52.8%	46.9%	56.2%	17.6%	85.8%	43.8%	36.1%	80.1%	43%	35.3%	4.16% (active)	31%	56.7%	62.6%	40%	81.2%	39.4%	35.6%	53.6%
CC(C)(C)c1cc(/C=N/NC(=O)c2ccccc2NC(=O)c2cccs2)c(O)c(C(C)(C)C)c1	48.6%	55.1%	39.1%	20.7%	-11% (active)	75.4%	27.8%	12.8%	18.4%	4.49% (active)	32.5%	13.1%	49.6%	44.3%	64.6%	24.6%	40%	51.7%	38.6%	27.6%
CCCCCN1C=C/C(=C\C(=O)N(C)c2ccc(OC(F)(F)F)cc2)c2ccccc21	87.1%	95%	99.6%	90.8%	101%	98.1%	78.5%	91.3%	99.4%	104%	110%	90.3%	95.3%	97.7%	107%	100%	93%	103%	93.8%	102%
